# Laboratory results: PubChem BioAssay (NCATS)
# Active and inactive are the calls of the source. Where a call stands in place of a potency, no number is given. The call rests on the fitted dose curve; in most records, active means well fitted curve in the direction sought with a large enough effect; inconclusive means small, poorly fitted or top-dose-only effect, or another doubt; inactive means no such curve, though single readings can be large; an effect the other way counts as inactive or inconclusive.
# Molecular target: Alpha-galactosidase A (Homo sapiens) (UniProt P06280)
# Experiment: Counterscreen for Glucocerebrosidase Inhibitors: qHTS Assay for Human alpha-Galactosidase at pH 4.5 (AID 992)
# Conditions: purified enzyme, fluorogenic substrate; series mostly up to 76.9 µM
# Summary of the method: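 Fluorogenic 1536-well qHTS at pH 4.5 (citrate, Tween-20): 2 nM enzyme, 80 uM 4-MU-alpha-galactoside, 20 min room temperature, NaOH/glycine stop. Titration 0.7 nM to 77 uM, data normalized to no-enzyme and full-activity controls, Hill-fitted AC50.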
# Sequence of Alpha-galactosidase A (Homo sapiens) (P06280 whole entry, looked up): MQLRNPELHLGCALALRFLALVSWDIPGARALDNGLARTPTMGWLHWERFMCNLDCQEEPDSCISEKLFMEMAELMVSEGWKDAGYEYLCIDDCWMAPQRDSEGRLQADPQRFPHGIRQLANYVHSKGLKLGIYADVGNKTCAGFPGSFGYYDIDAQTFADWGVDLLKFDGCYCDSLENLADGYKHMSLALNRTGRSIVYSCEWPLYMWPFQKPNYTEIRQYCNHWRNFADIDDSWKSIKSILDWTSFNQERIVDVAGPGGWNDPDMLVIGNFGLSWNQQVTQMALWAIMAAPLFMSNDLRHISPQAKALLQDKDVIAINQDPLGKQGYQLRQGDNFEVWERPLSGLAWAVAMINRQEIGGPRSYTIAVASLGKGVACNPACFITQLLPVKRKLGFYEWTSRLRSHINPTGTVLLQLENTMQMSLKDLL
row,Compound,outcome
1,O=C1NC(O)=NC1(c1ccccc1)c1ccccc1,inactive
2,O=c1[nH]c2ccccc2n1CCCN1CCN(C(c2ccccc2)c2ccccc2)CC1,inactive
3,COc1cc(OC)c(/C=C2/C(=O)Nc3ccccc32)c(OC)c1,inactive
4,N#C/C(=C\c1c[nH]c2ccccc12)C(=O)c1ccc(O)c(O)c1,inactive
5,CC(C)(C=O)Cc1cc(C(C)(C)C)c(O)c(C(C)(C)C)c1,inactive
6,COc1ccccc1N1CCN(CCCCNS(=O)(=O)c2cccc3c(N(C)C)cccc23)CC1,inactive
7,NC[C@@H]1O[C@H](C23CC4CC(CC(C4)C2)C3)Cc2c1ccc(O)c2O,inactive
8,CN1[C@@H]2CC[C@H]1CC(OC(c1ccccc1)c1ccccc1)C2 (some centres undefined),inactive
9,O=Nc1ccc2oc(=O)ccc2c1,inactive
10,Brc1c(Br)c(Br)c2n[nH]nc2c1Br,inactive
11,CN=c1nc(-c2ccccc2)n(-c2ccccc2)s1,inactive
12,CN1CCc2ccccc2Cc2[nH]c3ccccc3c2CC1,inactive
13,Cn1cc(C2=C(c3ccc(Cl)cc3Cl)C(=O)NC2=O)c2ccccc21,inactive
14,COC1=C(OC)C(=O)c2ccccc2C1=O,inactive
15,Cc1ccc(O)c(N=Nc2ccccc2)n1,inactive
16,C=C[C@H]1CN2CC[C@@H]1C[C@@H]2[C@@H](O)c1ccnc2ccc(OC)cc12,inactive
17,COc1ccccc1CNCCCCCCNCCCCCCCCNCCCCCCNCc1ccccc1OC,inactive
18,CC(C)Cc1ccc([C@H](C)C(=O)O)cc1,inactive
19,CN(C)c1nc2c(Br)c(Br)c(Br)c(Br)c2[nH]1,inactive
20,C[N+]1(C)CCC(OC(=O)C(c2ccccc2)c2ccccc2)CC1,inactive

# Tested on: not listed separately
# Experiment: Cell Viability - LYMP1-002 - Assay at 24 hr (AID 993); further: potency means the concentration at half of the fitted maximal effect
# Conditions: LYMP1-002 lymphoblastoid cells viability; series mostly up to 92.2 µM
# Summary of the method: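 CellTiter-Glo luminescence (intracellular ATP) after 24 h compound exposure, 37 C, in LYMP1-002 human lymphoblastoid cells; decreased ATP taken as cytotoxicity. AC50 from standard Hill fit of concentration-response curves.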
row,Compound,Potency
1,O=C(O)/C=C\C(=O)O,inactive
2,Nc1ccc(O)c([N+](=O)[O-])c1,inactive
3,Nc1nc2ccc([N+](=O)[O-])cc2s1,inactive
4,CN(C)c1ccc(N=NS(=O)(=O)O)cc1,inactive
5,CN(C)c1ccc(C(=C2C=CC(=[N+](C)C)C=C2)c2ccccc2)cc1,0.794 µM (active)
6,CCCCCCCCCCCCCCCCCC(=O)O,inactive
7,Nc1ccc([N+](=O)[O-])cc1O,inactive
8,COc1cc(CNC(=O)CCCC/C=C/C(C)C)ccc1O,inactive
9,c1ccc2sc(SSc3nc4ccccc4s3)nc2c1,inactive
10,NCCO,inactive
11,COc1cc(/C=C/C(=O)CC(=O)/C=C/c2ccc(O)c(OC)c2)ccc1O,39.8 µM (active)
12,CCCOC(=O)c1ccc(O)cc1,inactive
13,O=C1CN(/N=C/c2ccc([N+](=O)[O-])o2)C(=O)N1,inactive
14,O=c1cc(-c2ccccc2)oc2ccccc12,inactive
15,N=C1N=C(N)c2cc3ccccc3cc21,39.8 µM (active)
16,Nc1ccc(O)c(C(=O)O)c1,inactive
17,C#C[C@]1(O)CC[C@H]2[C@@H]3CCc4cc(O)ccc4[C@H]3CC[C@@]21C,inactive
18,O=C(O)c1cc(O)c(O)c(O)c1,inactive
19,CC1(C)S[C@@H]2[C@H](NC(=O)[C@H](N)c3ccccc3)C(=O)N2[C@H]1C(=O)O,inactive
